Source: PubChem (National Center for Advancing Translational Sciences (NCATS))
MCF10A rerep = A quantitative high throughput screen for small molecules that induce DNA re-replication in MCF 10a normal breast cells; MCF 10A DNA re-replication, Hoechst nuclear intensity, 48 h; Potency, µM (top dose mostly 46.1 µM), without a hit: top-dose activity, positive = re-replication, actives largely listed as activators; 2.9% of 350,000 active; further: % of control where 0% means no effect; nearly all actives have a fitted effect of over 50% in size
KB-3-1 tox = qHTS assay for MDR1-selective chemotherapeutics: Primary screen using the parental adenocarcinoma cell KB-3-1; KB-3-1 viability, CellTiter-Glo ATP luminescence, 72 h; Potency, µM (series often up to 46.1 µM), most hits filed as cytotoxic; 1.4% of 400,000 active; AID 1347075, 2019; further: on the % scale 0 is the no-effect control and ±100 the full control effect; nearly all actives have a fitted effect of over 60% in size
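Cells are dispensed, compounds pinned in, plates held at 37 °C for 72 h, then CellTiter-Glo is added and luminescence read after 10 minutes. Cell line: parental KB-3-1 in phenol-red-free DMEM, 10% FBS.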
SW480 rerep = A quantitative high throughput screen for small molecules that induce DNA re-replication in SW480 colon adenocarcinoma cells; SW480 DNA re-replication, Hoechst DNA content imaging, 48 h; Potency, µM (doses to about 46.1 µM), without a hit: at the highest dose re-replication activation, actives largely listed as activators; 1.8% of 340,000 active; AID 624297, 2012; further: % of control where 0% means no effect; nearly all actives have a fitted effect of over 55% in size
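Readout is total intensity of Hoechst-stained nuclei, excited at 405 nm and collected at 500-530 nm. Compound treatment lasted 48 hr at 37 C in 5% CO2 before staining.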
ELG1 repair inh = qHTS screen for small molecules that inhibit ELG1-dependent DNA repair in human embryonic kidney (HEK293T) cells expressing luciferase-tagged ELG1. HEK293T ELG1-luciferase reporter, luminescence, 16 h; DNA damage induced by 5-fluorouridine. AID 504467, 2011. Potency, µM (top dose mostly 46.1 µM), for the others: at the top dose activity change, negative = inhibition, most hits filed as inhibitors. 2.3% of 330,000 active; further: on the % scale 0 is the no-effect control and ±100 the full control effect; nearly all actives have a fitted effect of over 55% in size
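Reporter activity after DNA damage by 5-fluorouridine is monitored. Compound-treated cells incubate 16 hr at 37 °C, then ONE-Glo is added for 30 min before luminescence reading.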
KB-V1 MDR tox = qHTS assay for MDR1-selective chemotherapeutics: Primary screen using the drug-selected MDR subline cells KB-V1 | Potency, µM (top dose mostly 46.1 µM), hits mostly cytotoxic | KB-V1 MDR cells viability, CellTiter-Glo, 72 h | 3.4% of 400,000 active; further: on the % scale 0 is the no-effect control and ±100 the full control effect; nearly all actives have a fitted effect of over 60% in size
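Luminescent ATP read-out (CellTiter-Glo, 10 min) measures survival of drug-selected KB-V1 MDR cells after 72 h, 37 degrees C compound exposure. Medium: phenol-red-free DMEM, 10% FBS. Values from fitted concentration-response curves.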
Active calls of the source: *; i = inactive; u = inconclusive; x = no result given; [ ] = remark or other dose. This is a sample that favours compounds with a hit; in the whole collection about 8.1% have one here. The call rests on the fitted dose curve; in most records, active means well fitted curve in the direction sought with a large enough effect; inconclusive means small, poorly fitted or top-dose-only effect, or another doubt; inactive means no such curve, though single readings can be large; an effect the other way counts as inactive or inconclusive. Potency means the concentration at half of the fitted maximal effect.

SMILES | MCF10A rerep | KB-3-1 tox | SW480 rerep | ELG1 repair inh | KB-V1 MDR tox
Cc1ccc(SCCC(=O)Nc2ccccc2C(=O)N2CCOCC2)cc1 | -10% | i | -6% | 5% | 23µM*
CCOC(=O)c1ccc(NC(=O)C(C)Sc2nc(=O)cc(N)n2CCc2ccccc2)cc1 (stereo not given) | x | i | x | x | i
Cc1c(C(=O)N2CCOCC2)[nH]c2c1C(=O)CC(c1ccccc1Cl)C2 (stereo not given) | 12% | 18µM* | 15% | -8% | u
O=C(NCCCN1CCOCC1)NC1CCCCC1 | -6% | i | u | 14% | i
COc1ccc(OC)c(/C=C2\Cc3ccccc3C2=O)c1 | x | i | x | x | i
Cc1ccc(C(=O)c2oc3ccccc3c2NC(=O)Cc2ccccc2)cc1 | x | i | x | x | i
Cn1cnc2c(oc3ccccc32)c1=O | 3% | i | -41% | x | i
Cc1ccc2cc(CN(CCCN3CCOCC3)C(c3nnnn3Cc3ccco3)C(C)C)c(=O)[nH]c2c1C (stereo not given) | u | i | 21µM* | x | i
Cc1ccc(Sc2cc(C)nc(-c3ccccn3)n2)cc1 | -14% | i | 1% | u | u
CC(C)Nc1nc(Nc2ccc(C#N)cc2)c2sccc2n1 | x | i | x | x | i
Cc1ccc(NC(=O)c2ccc(Cl)cc2[N+](=O)[O-])nc1 | u | 5.8µM* | 3.7µM* | 0% | u
COc1ccc(C(=O)COC(=O)C(CC(C)C)N2C(=O)c3ccccc3C2=O)cc1 (stereo not given) | -7% | i | -8% | -7% | 8.2µM*
COc1cnc(-c2ccccn2)nc1NC(C)C | 23µM* | u | 6.5µM* | -6% | 7.3µM*
CN1C(C(=O)c2ccccc2)=C(OC(=O)c2ccc(Br)cc2)c2ccccc2S1(=O)=O | x | i | x | x | i
CCC(=O)Nc1c(C#N)c2nc3ccccc3nc2n1-c1ccc(C)cc1 | 23µM* | i | u | x | u
Nc1ccccc1SC(CC(=O)c1ccccc1)c1ccc([N+](=O)[O-])cc1 (stereo not given) | x | 21µM* | x | x | i
CS(=O)(=O)N(CC(=O)N1CCCCCC1)Cc1ccc(Cl)cc1 | 3% | i | -3% | 6% | 5.2µM*
COc1cc(OC)c(NC(=O)c2cc3ccccc3cc2O)cc1Cl | 21µM* | u | 26% | x | u
COC(=O)C(C)Sc1nnc2cc(C)c3cc(C)cc(C)c3n12 (stereo not given) | x | i | x | x | i
Cc1nc2ccc(NC(=O)Cc3ccc4c(c3)OCCO4)cc2s1 | 9% | i | -53% | 20% | 15µM*
CCOc1ncccc1C(=O)OCC(=O)Nc1ccc(C(N)=O)cc1 | 0% | i | -15% | 1% | i
CCN1CCS/C1=C/C=C/C1=[N+](CC)CCS1 | 9% | u | 3% | -1% | i
FC(F)(F)COc1cc(-c2nnc(SCc3ccccc3)n2Cc2ccco2)cc(OCC(F)(F)F)n1 | 0% | i | -2% | 18µM* | i
COc1ccc(OC)c(CN2CCN(C(=O)c3cc(S(=O)(=O)Nc4ccccc4OC)ccc3C)CC2)c1 | u | i | -10% | 23µM* | i
Cc1ccccc1OCC(=O)Nc1sc2c(c1C#N)CC(C)(C)NC2(C)C | 21µM* | i | u | -13% | i
SMILES | MCF10A rerep | KB-3-1 tox | SW480 rerep | ELG1 repair inh | KB-V1 MDR tox
CCCN1C(=O)c2ccccc2NC1c1ccc(OC)cc1O (stereo not given) | u | u | 3% | 15% | 5.8µM*
CCOC(=O)c1c(NC(=O)CSc2nc3cc(Cl)ccc3s2)sc(C(C)=O)c1C | 1% | x | -4% | -9% | x
COc1ccc(N2C(=O)c3cccc4cccc(c34)C2=O)cc1 | 2% | i | 13µM* | 3% | i
Nc1c(C(=O)NCCN2CCOCC2)c2nc3ccccc3nc2n1CCc1ccccc1 | 1.8µM* | i | 16µM* | u | 23µM*
Cc1ccc(S(=O)(=O)N(C)c2ccc(OC(=O)c3cc(=O)[nH]c4ccccc34)cc2)cc1 | -11% | i | 2% | 6% | i
CC1CCCN(C(=O)C2CCN(C(=O)Nc3ccccc3)CC2)C1 (stereo not given) | 14% | i | -13% | -2% | i
COc1ccc(NC(=O)Cn2nnc(-c3ccccc3NS(=O)(=O)c3ccccc3)n2)cc1 | 8% | 23µM* | -3% | -6% | 2.9µM*
Cc1cccc(-c2nnc3n2N=C(c2ccccc2)CS3)c1 | 13% | u | 4% | 2% | 8.2µM*
CC(C)CN1CCc2nc(Nc3ccc(F)cc3F)ncc2C1 | x | i | x | x | i
O=C(CN1CCCC1)N1c2ccccc2Sc2ccccc21 | 11% | i | -5% | 0% | i
Cc1cc(C(=O)N/N=C/c2ccncc2)c(C)o1 | 0% | i | -5%[9.22 µM] | 21% | i
CC(=O)c1ccc(N2CCN(S(=O)(=O)c3csc(C(N)=O)c3)CC2)cc1 | 1% | i | 0% | 3% | u
O=S(=O)(/N=C(\c1ccc(F)cc1)N1CCOCC1)c1ccccc1 | x | i | x | x | i
C=CCOc1nc2c(c(=O)n(C)c(=O)n2C)n1Cc1ccc(Cl)cc1 | -8% | u | -6% | u | 2.9µM*
c1nc(N2CCN(Cc3ccc4c(c3)OCO4)CC2)c2[nH]cnc2n1 | -8% | i | 10% | u | i
O=C(Nc1ccccc1)c1cccc(S(=O)(=O)N2CCCCC2)c1 | 1% | i | -16% | 3% | i
Cc1ccc2c(C)nc(Nc3nc(CSc4nnnn4-c4ccccc4)cc(=O)[nH]3)nc2c1 | u | i | u | 8.2µM* | i
COc1ccc(-c2csc(=Nc3ccccc3)n2CCO)cc1 | u | 12µM* | -6% | u | 7.3µM*
COc1ccc(OCC(=O)OCC(=O)Nc2ccc3[nH]c(=O)[nH]c3c2)cc1 | 0% | i | -1% | u | i
COc1ccc(C2CC23N=C(c2ccccc2)OC3=O)cc1 (stereo not given) | 16µM* | i | 5% | 8% | i
